Source: PubChem BioAssay
Tau FP inhib – qHTS for Inhibitors of Tau Fibril Formation, Fluorescence Polarization | K18 P301L tau heparin fibrillization, Alexa594 FP, 6 h | Potency, µM (doses to about 57.7 µM), for the others: at the highest dose activity, negative = inhibition, hits mostly inhibitors | 280,000 tested, 0.39% active; note: potency is the fitted concentration of half-maximal effect; nearly all actives have a fitted effect of over 55% in size
Target sequence (P10636 561-689 P618L limits assumed): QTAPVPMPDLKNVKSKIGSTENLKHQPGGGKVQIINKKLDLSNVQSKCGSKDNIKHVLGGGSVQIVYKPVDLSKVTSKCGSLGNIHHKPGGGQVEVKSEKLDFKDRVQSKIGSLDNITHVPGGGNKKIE
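Steps: dispense K18 P301L tau (15 uM plus 0.24 uM Alexa 594 tracer, final) in pH 7 sodium acetate; add compound; add heparin (20 uM final); incubate 6 hr, 37 C; add ThT (30 uM final); after 1 hr ambient, read FP.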
USP1 inh – Inhibitors of USP1/UAF1: Primary Screen; 390,000 tested, 0.23% active; recombinant USP1/UAF1, Ub-Rhodamine cleavage fluorescence; Potency, µM (doses to about 57.1 µM), for inactives: at the highest dose activity change, negative = inhibition, usual class: inhibitors; AID 743255, 2014; note: potency is the fitted concentration of half-maximal effect; nearly all actives have a fitted effect of over 60% in size
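In this screen, compounds sit with the deubiquitinase complex (1nM) for 15 min at room temperature before Ub-Rho is added at 150nM final. Fluorescence rise is then followed for 6 reads every 60 seconds.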
Coupling enz – qHTS Assay for Inhibitors of Fructose-1,6-bisphosphate Aldolase from Giardia Lamblia: Coupling assay counterscreen; coupling enzyme system counterscreen, AmpLite Red fluorescence; activity change, negative = inhibition, % at 58.2 µM, hits read low; 290,000 tested, 0.67% active; AID 2472, 2010; in the data active = activity change below about -30%
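First, compound is pin-transferred into glyceraldehyde-3-phosphate coupling-enzyme reagent at 57.5 uM final and held 10 min at RT. Next, substrate, coupling system and AmpLite Red are added. After 20 min RT, fluorescence (525/598 nm) is read.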
Tau ThT inhib – qHTS for Inhibitors of Tau Fibril Formation, Thioflavin T Binding | recombinant tau K18 P301L, heparin-induced fibrillization, ThT fluorescence | Potency, µM (highest dose often 57.4 µM), inactives show at the top dose activity, negative = inhibition, most hits filed as inhibitors | 270,000 tested, 2.1% active | AID 1460, 2008; note: potency is the fitted concentration of half-maximal effect; nearly all actives have a fitted effect of over 55% in size
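Heparin-induced (20 uM) aggregation of recombinant human K18 P301L tau, 15 uM unlabeled with 0.24 uM labeled, pH 7 acetate buffer, 6 hr at 37 C with compound. Fibrils quantified by 30 uM ThT fluorescence after 1 hr ambient incubation.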
Tau fluor cs – Counterscreen qHTS for Inhibitors of Tau Fibril Formation, Fluorescence Polarization | Potency, µM (top dose mostly 57.7 µM), inactives show at the top dose activity change, negative = decrease | 280,000 tested, 0.93% active | tau K18 P301L Alexa594 fluorescence, heparin fibrillization; note: potency is the fitted concentration of half-maximal effect; nearly all actives have a fitted effect of over 55% in size
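Human tau K18 P301L (15 uM unlabeled, 0.24 uM Alexa 594-labeled) in 100 mM sodium acetate pH 7 with 20 uM heparin, 6 hr at 37 C. ThT 30 uM added, 1 hr ambient; Alexa 594 FP and total fluorescence read at 555/632 nm.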
The depositor's hits bear a star; ? = inconclusive; / = no result given; ! = not confirmed by another sample; [ ] = another dose, or the depositor's remark. Hits are enriched below; roughly 2.3% of the tested compounds scored in any of these assays. Unless noted, calls come from the whole dose curve; as a rule, active = well fitted curve in the direction sought with a large enough effect; inconclusive = small, poorly fitted or top-dose-only effect, or another doubt; inactive = no such curve, though single readings can be large; an effect the other way counts as inactive or inconclusive. % is set by controls: 0 for no effect and ±100 for the full control effect.

SMILES	Tau FP inhib	USP1 inh	Coupling enz	Tau ThT inhib	Tau fluor cs
Cc1cc(F)ccc1S(=O)(=O)NCC(c1ccco1)S(=O)(=O)c1cccs1 (configuration not stated)	-10%	-18%	/	-13%	-23%
COc1ccc(CCNC(=O)C(CC(C)C)N2Cc3ccccc3C2=O)c(OC)c1OC (configuration not stated)	-7%	12%	/	-2%	-6%
CCOc1ccccc1NC(=O)C1=C(C)Nc2ncnn2C1c1ccccn1 (configuration not stated)	-12%	-25%	/	2%	-7%
COC(=O)c1c(OC)cc2c(c1C)Oc1c(Cl)c(O)c(Cl)c(C)c1C(=O)O2	1%	/	15	?	-16%
Cc1cccc(-n2ncc3c(Nc4ccc(C)c(Cl)c4)ncnc32)c1	8.9µM*	?	/	11%	?
CC1=C(C)/C(=N\OS(=O)(=O)c2ccccc2)C=CC1=O	16µM*	-11%	-77*	13µM*	?
CC1CCCC(NC(=O)C2CCN(S(=O)(=O)c3cnc[nH]3)CC2)C1C (configuration not stated)	/	?	0	/	/
CCCCN(CCCNC(=O)c1cc(Nc2ccc(OC)cc2)nc2ccccc12)Cc1ccccc1	5%	-27%	/	-15%	4µM*[quencher]
O=[N+]([O-])c1ccc(Sc2cccc3cccnc23)c([N+](=O)[O-])c1	-6%	-19%	-47*	?	?
Oc1cccc(C=NN=C2c3ccccc3-c3ccccc32)c1	/	-3%	/	/	/
Cc1nn(CCc2nc(-c3ccco3)cs2)c2[nH]c(=O)cc(C(F)(F)F)c12	?	-14%	7	25µM*	-16%
COc1cc(NS(=O)(=O)c2ccc([N+](=O)[O-])cc2)c2ncccc2c1	/	/	-18	/	/
O=C1CS/C(=N/N=C2CCCC2)N1	-1%	-5%	3	-6%	-5%
CN(C(=O)CSc1cn(CC(=O)N2CCCCCC2)c2ccccc12)c1ccccc1	-4%	-11%	/	-7%	-5%
CCOc1ccc2c(O)csc2c1	?	-11%	-2	25µM*	-13%
COc1ccc(Cl)cc1NC(=O)c1cc2ccc3ccc(C)[nH]c3c2n1	-17%	-22%	/	4%	?
Clc1cccc(N2CCN(c3nc4ccccc4n4cnnc34)CC2)c1	-7%	-20%	/	?	-16%
CN(C)CCCOc1ccc2c(c1)Sc1ccccc1CC2=O	0%	-6%	-66*	1%	2%
COc1ccc(NCc2ccccc2[N+](=O)[O-])cc1OC	1%	-25%	-40*	?	-30%
CCS(=O)(=O)n1nc(-c2ccco2)nc1SC	-3%	-24%	-76*	-2%	-5%
O=C(O)c1cc(O)c2c(c1)[C@@H]([C@H]1c3cc(C(=O)O)cc(O)c3C(=O)c3c(O[C@@H]4O[C@H](CO)[C@@H](O)[C@H](O)[C@H]4O)cccc31)c1cccc(OC3O[C@H](CO)[C@@H](O)[C@H](O)[C@H]3O)c1C2=O (some centres not stated)	/	5.6µM*	/	/	/
COC(=O)c1ccc2nc(C)cc(Nc3ccc(N(C)C)cc3)c2c1	-2%	8%	-2	?	?
S=C(NCc1ccccc1)NNc1nc2ccccc2[nH]1	?	-13%	-9	28µM*	?
O=C1c2ccccc2C(=O)C1c1ccnc2ccccc12	-4%	-22%	0	1.8µM*	-7%
COC(=O)c1ccc(/C=C/c2ccc3cccc(OC(C)=O)c3n2)cc1	2%	?	-20	5%	-4%
SMILES	Tau FP inhib	USP1 inh	Coupling enz	Tau ThT inhib	Tau fluor cs
Cc1cc(C)nc(/N=c2/ssnc2Cl)c1	8.9µM*	-26%	3	4µM*	-21%
COc1cc(/C=C2\COC/C(=C\c3cc(OC)c(OC)c(OC)c3)C2=O)cc(OC)c1OC	?	-26%	1	8.9µM*	0%
Cc1cc(=O)c2c(O)c3c(O)cc(=O)c4c3c3c(cc(O)c1c23)C(C)(C)C=4O	-13%	/	6	8.9µM*	?
Cc1ccc(S(=O)(=O)NC2=C(N3CCN(Cc4ccccc4)CC3)C(=O)c3ccccc3C2=O)cc1	6%	-6%	-34*	?	-25%
COc1ccc(NS(=O)(=O)c2ccc3[nH]c4c(c3c2)CCCC4)cc1OC	7%	0%	/	?	16µM*[quencher]
C=CCNC(=S)Nc1cccc2ccccc12	4%	1%	-51*	-4%	0%
COC(=O)C/C=C1\c2ccc3c(c2[C@@H](OC)[C@@H]1C)OCO3	11%	/	0	-11%	-6%
Cn1c(COc2ccccc2)nnc1SCCSc1nnc(COc2ccccc2)n1C	-5%	-7%	2	-14%	2%
CCOC(=O)C1=C(C)N(c2ccccc2)C(=O)/C1=C\c1cccs1	-11%	1%	-2	?	-20%
Cn1cccc1C(=O)OCC(=O)N1c2ccccc2NC(=O)C1(C)C	-7%	-24%	-2	9%	3%
CC(=O)/C(=C/N(C)C)C(=O)Nc1ccc(Cl)cc1Cl	8%	-12%	3	-3%	-3%
CCOC(=O)C1CCCN(C(=O)Cn2sc3nc(C)cc(C)c3c2=O)C1 (configuration not stated)	25µM*	2%	3	11µM*	-28%
O=C(Cn1c(=O)n(-c2ccccc2)c(=O)c2ccc(C(=O)NCc3ccc4c(c3)OCO4)cc21)Nc1ccc(F)c(Cl)c1	25µM*	-12%	/	6%	-25%
NC1=NC(=O)/C(=C/c2ccc(OCC(=O)O)cc2)S1	/	-6%	1	/	/
Cc1nnsc1C(=O)N/N=C/c1ccccc1	0%	2%	2	3%	5%
COc1cccc(=O)c2c(C)n(CC(=O)c3ccccc3)c(C)c12	9%	-4%	-24	14µM*	?
CCN(CC)c1ccc(/C=N/NC(=O)c2ccc(Br)o2)cc1	12%	-13%	2	3.2µM*	?
Cc1ccc(S(=O)(=O)Nc2nc3ccccc3nc2N2CCN(c3ccccc3F)CC2)cc1	12%	-12%	13	?	-28%
Cc1ccc2c(CC(=O)Nc3ccc(S(=O)(=O)N4CCC(C)CC4)cc3)coc2c1	10µM*	-22%	/	8%	?
N#C/C(=C\Nc1ccccc1O)c1nc2ccccc2o1	?	-10%	-5	?	18µM*[quencher]
